Assay [1] can be described thus: qHTS assay to identify small molecule agonists of the sonic hedgehog signaling (Shh) pathway (AID 1259368; calls by dose curve;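 also: NIH/3T3-derived 3T3Gli1-Luc cells carrying a stable Gli1-driven firefly luciferase reporter; series mostly up to about 92 µM; nearly all actives have a fitted effect of over 15% in size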). The gist of the method: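 Cells of a mouse NIH/3T3 clone stably expressing luciferase under the Gli1 transcriptional response element are exposed to test chemicals for 24 hr at 37 C. Pathway activation is detected as a rise in luminescence.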
Assay [2] can be described thus: qHTS assay to identify small molecule antagonists of the sonic hedgehog signaling (Shh) pathway (AID 1259369; calls by dose curve; also: nearly all actives have a fitted effect of over 45% in size; also: potency is read from the fitted curve at half-maximal effect). The gist of the method: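 Cells are plated and held 4hr at 37 C, compounds (DMSO) are pinned in, conditioned medium is added to stimulate the pathway, and after 24hr luciferase reagent is added for 30min before luminescence is read.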
(Quantitative high-throughput screening tests each substance at several concentrations.)

Assay [3] concerns the target Estrogen receptor beta (Homo sapiens) (UniProt Q92731). The assay can be described thus: qHTS assay to identify small molecule agonists of the estrogen receptor beta (ER-beta) signaling pathway (AID 1259377; active = well fitted activation curve with a large enough effect in the signal ratio in the repeat runs, not every such curve was filed as active; the % refers to the signal ratio). The gist of the method: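 Reporter cells (HEK293T, ER-beta-UAS-bla) receive compounds or DMSO after a 6 hr pre-incubation. They then incubate 16 hr at 37C/5% CO2, and fluorescence from LiveBLAzer B/G substrate is measured after 2 hours at room temperature.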

The target is the same in assay [4]. Kind of assay: qHTS assay to identify small molecule antagonists of the estrogen receptor beta (ER-beta) signaling pathway (AID 1259378; active = well fitted inhibition curve with a large enough effect in the signal ratio in the repeat runs, not every such curve was filed as active; the % refers to the signal ratio). The essentials:
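ER-beta-UAS-bla HEK293T cells in 2% charcoal-stripped FBS medium treated with compound plus 1nM final 17-beta-estradiol for 16 hr at 37C. Beta-lactamase reporter read by FRET substrate fluorescence after 2 hours at room temperature.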

Assay [5] in a line: qHTS assay to identify small molecule agonists of the androgen receptor (AR) signaling pathway in the presence of an antagonist - cell viability counter screen (AID 1259379).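 Also: MDA-kb2 human breast cancer cells carrying an MMTV luciferase reporter; series mostly up to about 92 µM; nearly all actives have a fitted effect of over 25% in size.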 The essentials:
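Cytotoxicity is assessed by CellTiter-Fluor in MDA-kb2 cells carrying an MMTV-driven luciferase reporter. Cells receive 3.0uM nilutamide plus compounds at 15 concentrations and incubate 16 hr at 37C without CO2 before fluorescence reading.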

A short description of assay [6]: qHTS assay to identify small molecule agonists of the estrogen receptor beta (ER-beta) signaling pathway - cell viability counter screen (AID 1259380). Also: nearly all actives have a fitted effect of over 30% in size. The essentials:
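Cytotoxicity is measured in parallel with the reporter screen: after 16 hr compound exposure at 37C and a 2 hr LiveBLAzer step, CellTiter-Glo is added to the same ER-beta-UAS-bla HEK293T wells and luminescence read after 30 min.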

The nature of assay [7]: qHTS assay to identify small molecule antagonists of the estrogen receptor beta (ER-beta) signaling pathway - cell viability counter screen (AID 1259382). Also: series mostly up to about 92 µM; nearly all actives have a fitted effect of over 55% in size. The essentials:
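Cytotoxicity counter screen multiplexed with the beta-lactamase antagonist assay: GripTite HEK293T ER-beta-bla cells were treated 16 hr with test chemicals in the presence of 1nM 17-beta-estradiol, and viability was measured by CellTiter-Glo.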

Assay [8] in a line: qHTS assay to identify small molecule agonists or antagonists of the thyroid stimulating hormone receptor (TSHR) signaling pathway - wild type cell line counter screen (AID 1259384; calls by dose curve). The essentials:
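Wild-type Hek293 cells, 800/well, 18 h at 37C, then compound with Ro20-1724 for 30 min RT. cAMP by HTRF (cAMP-d2/anti-cAMP cryptate), 1 h RT, fluorescence read. 15 concentrations, triplicates.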

In assay [9] the target is Thyrotropin receptor (Homo sapiens) (UniProt P16473). The assay can be described thus: qHTS assay to identify small molecule antagonists of the thyroid stimulating hormone receptor (TSHR) signaling pathway (AID 1259385; calls by dose curve; also: nearly all actives have a fitted effect of over 20% in size). The essentials:
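TSHR-HEK293 cells (800/well) plated 18 h, then compounds with Ro20-1724 and TSH at 1.5 ng/mL final, 30 min at room temperature. cAMP quantified by HTRF (cAMP-d2/anti-cAMP-cryptate, 1 h); 15 concentrations in triplicate.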

Assay [10] in a line: qHTS assay to identify small molecule agonists of the estrogen receptor alpha (ER-alpha) signaling pathway in the presence of an antagonist - cell viability counter screen (AID 1259386).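 Also: series mostly up to about 92 µM; cells exposed to compounds for 22 h at 37 °C before the viability read; nearly all actives have a fitted effect of over 30% in size.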 The gist of the method:
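Cytotoxicity was measured in parallel with the ERE-luciferase agonist screen, in the same wells. The cells were VM7Luc4E2, which endogenously express ER-alpha, and treatment was with compounds plus 10.0nM ICI-182,780 for 22hr.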

The target in assay [11] is Progesterone receptor (Homo sapiens) (UniProt P06401). Kind of assay: qHTS assay to identify small molecule agonists of the progesterone receptor (PR) signaling pathway (AID 1346784; calls by dose curve; also: nearly all actives have a fitted effect of over 30% in size). The essentials:
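Reporter assay, GripTite PR-UAS-bla HEK 293T cells: 16 hr exposure to DMSO-dissolved compounds at 37C, 5% CO2, in steroid-depleted (2% charcoal-stripped FBS) medium; beta-lactamase measured by FRET fluorescence.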

The target is the same in assay [12]. The assay can be described thus: qHTS assay to identify small molecule antagonists of the progesterone receptor (PR) signaling pathway (AID 1346795; active = well fitted inhibition curve with a large enough effect in the signal ratio in the repeat runs, not every such curve was filed as active; the % refers to the signal ratio). The gist of the method: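 Stimulus R5020 at 1 nM final; cells HEK293T PR-UAS-bla; medium with 2% charcoal-stripped FBS; compound exposure 16 hr at 37C, 5% CO2; detection by FRET beta-lactamase substrate, 2 hr, room temperature.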

Assay [13] is described as follows: qHTS assay to identify small molecule antagonists of the progesterone receptor (PR) signaling pathway - cell viability counter screen (AID 1346798). Also: series mostly up to about 92 µM; nearly all actives have a fitted effect of over 50% in size. The gist of the method:
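In the same plates used for the beta-lactamase readout, cell viability of compound- and R5020-treated PR-UAS-bla HEK293T cells (16 hr, 37C) was assessed by CellTiter-Glo luminescence.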

Assay [14] can be described thus: qHTS assay to identify small molecule agonists of the progesterone receptor (PR) signaling pathway - cell viability counter screen (AID 1346799; calls by dose curve; also: nearly all actives have a fitted effect of over 45% in size). The gist of the method:
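Multiplexed viability read: CellTiter-Glo luminescence, 30 min RT, following LiveBLAzer FRET measurement on PR-UAS-bla HEK293T cells exposed to compounds 16 hr.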

A short description of assay [15]: qHTS assay to identify small molecule antagonists of the TGF-beta/Smad signaling pathway - cell viability counter screen (AID 1346824). Also: nearly all actives have a fitted effect of over 50% in size. The gist of the method: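 SBE-bla HEK 293T cells, incubated overnight, then compound plus 0.25 ng/mL TGF-beta1 (stock added) for 5 hr at 37 C. Viability was read in the same wells by CellTiter-Glo luminescence after 30 min at room temperature.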

Assay [16] can be described thus: qHTS assay to identify small molecule agonists of the TGF-beta/Smad signaling pathway - cell viability counter screen (AID 1346829). Also: top concentration of the series differs between compounds; nearly all actives have a fitted effect of over 45% in size. The gist of the method: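 SBE-bla HEK 293T cells plated overnight, compound exposure 5 hr at 37 C. Viability read in the same wells by CellTiter-Glo luminescence after 30 min at room temperature, following the beta-lactamase read.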

A short description of assay [17]: qHTS assay to identify small molecule agonists of the TGF-beta/Smad signaling pathway (AID 1346859; active = well fitted activation curve with a large enough effect in the signal ratio in the repeat runs, not every such curve was filed as active; the % refers to the signal ratio; also: series mostly up to about 77 µM). The gist of the method:
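Screening used HEK 293T SBE-bla cells at 4,000/well. Test agents: 5 hr, 37 C. Detection: FRET substrate, 2 hr RT, then excitation 405 nm with emissions at 460 and 530 nm.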

The target in assay [18] is Estrogen receptor (Homo sapiens) (UniProt P03372). The assay can be described thus: qHTS assay to identify small molecule agonists of the estrogen receptor alpha (ER-alpha) signaling pathway in the presence of an antagonist (AID 1259383; calls by dose curve; also: top concentration of the series differs between compounds; nearly all actives have a fitted effect of over 15% in size). The essentials: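 Agonist-mode confirmation in the presence of the ER antagonist ICI-182,780 at 10.0nM final. Breast-derived VM7Luc4E2 reporter cells were exposed to compounds for 22hr, and ERE-driven luciferase was quantified by luminescence.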
Sequence of Estrogen receptor (Homo sapiens) (P03372 whole entry, looked up): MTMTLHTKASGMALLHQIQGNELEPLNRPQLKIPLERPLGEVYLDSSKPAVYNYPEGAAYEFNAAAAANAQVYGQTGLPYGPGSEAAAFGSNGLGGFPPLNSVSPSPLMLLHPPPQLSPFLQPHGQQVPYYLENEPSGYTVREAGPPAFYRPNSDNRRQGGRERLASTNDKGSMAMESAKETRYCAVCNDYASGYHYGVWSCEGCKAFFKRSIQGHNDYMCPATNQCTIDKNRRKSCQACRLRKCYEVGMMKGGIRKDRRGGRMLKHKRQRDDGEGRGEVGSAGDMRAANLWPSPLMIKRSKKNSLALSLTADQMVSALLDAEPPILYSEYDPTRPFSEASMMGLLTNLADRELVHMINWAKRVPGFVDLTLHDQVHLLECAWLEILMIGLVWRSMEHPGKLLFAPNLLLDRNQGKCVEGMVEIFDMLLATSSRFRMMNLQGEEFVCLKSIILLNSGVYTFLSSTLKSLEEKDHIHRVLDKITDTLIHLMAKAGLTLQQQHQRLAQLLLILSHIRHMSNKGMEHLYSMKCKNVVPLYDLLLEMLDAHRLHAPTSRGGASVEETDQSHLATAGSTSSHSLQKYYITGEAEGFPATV

The target in assay [19] is Thyrotropin-releasing hormone receptor (Homo sapiens) (UniProt P34981). Kind of assay: qHTS assay to identify small molecule antagonists of the thyrotropin-releasing hormone receptor (TRHR) signaling pathway (AID 1346877; active = well fitted inhibition curve with a large enough effect in the repeat runs, not every such curve was filed as active; also: series mostly up to about 51 µM). The essentials:
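Antagonism is measured as suppression of the calcium response to 1 nM TRH in TRHR-HEK293 cells that have been dye-loaded for 2 h at 37 °C after overnight plating. Each compound is tested at 15 concentrations in triplicate.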

The source of these data is PubChem BioAssay (Tox21).

“And” between values parts separate entries of the source, which are not always exact repeats. Equal entries are not always repeated. Results filed as inconclusive are left out. A structure can be active in one record and inactive in another. The source made the active and inactive calls. Unless noted, calls follow the shape of the dose curve; as a rule, active = well fitted curve in the direction sought with a large enough effect in the repeat runs; inconclusive = weak or mixed curves; inactive = no such curve, though single readings can be large; an effect the other way counts as inactive or inconclusive.

Sequence of Estrogen receptor beta (Homo sapiens) (Q92731 whole entry, looked up): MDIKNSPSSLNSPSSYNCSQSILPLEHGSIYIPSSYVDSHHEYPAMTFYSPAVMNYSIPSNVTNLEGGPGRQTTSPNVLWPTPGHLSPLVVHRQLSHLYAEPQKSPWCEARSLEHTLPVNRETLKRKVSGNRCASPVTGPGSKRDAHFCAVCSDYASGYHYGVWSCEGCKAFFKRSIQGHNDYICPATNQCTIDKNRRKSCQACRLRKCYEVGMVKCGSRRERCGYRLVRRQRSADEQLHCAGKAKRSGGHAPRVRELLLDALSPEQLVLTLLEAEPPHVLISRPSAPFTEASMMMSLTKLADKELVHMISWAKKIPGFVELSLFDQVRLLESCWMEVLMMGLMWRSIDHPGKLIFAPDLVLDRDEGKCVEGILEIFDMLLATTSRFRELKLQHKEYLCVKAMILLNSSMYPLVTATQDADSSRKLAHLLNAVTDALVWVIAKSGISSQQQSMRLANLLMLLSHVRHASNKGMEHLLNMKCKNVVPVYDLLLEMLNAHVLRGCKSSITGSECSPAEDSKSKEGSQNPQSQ
Sequence of Thyrotropin-releasing hormone receptor (Homo sapiens) (P34981 whole entry, looked up): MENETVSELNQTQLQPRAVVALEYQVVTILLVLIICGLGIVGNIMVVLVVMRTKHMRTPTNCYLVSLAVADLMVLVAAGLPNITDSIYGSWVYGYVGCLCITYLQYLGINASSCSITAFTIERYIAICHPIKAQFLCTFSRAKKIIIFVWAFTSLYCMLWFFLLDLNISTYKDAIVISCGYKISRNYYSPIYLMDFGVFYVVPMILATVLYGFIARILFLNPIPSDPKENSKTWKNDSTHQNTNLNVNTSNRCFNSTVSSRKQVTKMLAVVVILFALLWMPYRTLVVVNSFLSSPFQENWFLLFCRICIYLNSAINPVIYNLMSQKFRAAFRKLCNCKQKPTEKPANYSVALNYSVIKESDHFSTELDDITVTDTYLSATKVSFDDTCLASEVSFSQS
Sequence of Thyrotropin receptor (Homo sapiens) (P16473 whole entry, looked up): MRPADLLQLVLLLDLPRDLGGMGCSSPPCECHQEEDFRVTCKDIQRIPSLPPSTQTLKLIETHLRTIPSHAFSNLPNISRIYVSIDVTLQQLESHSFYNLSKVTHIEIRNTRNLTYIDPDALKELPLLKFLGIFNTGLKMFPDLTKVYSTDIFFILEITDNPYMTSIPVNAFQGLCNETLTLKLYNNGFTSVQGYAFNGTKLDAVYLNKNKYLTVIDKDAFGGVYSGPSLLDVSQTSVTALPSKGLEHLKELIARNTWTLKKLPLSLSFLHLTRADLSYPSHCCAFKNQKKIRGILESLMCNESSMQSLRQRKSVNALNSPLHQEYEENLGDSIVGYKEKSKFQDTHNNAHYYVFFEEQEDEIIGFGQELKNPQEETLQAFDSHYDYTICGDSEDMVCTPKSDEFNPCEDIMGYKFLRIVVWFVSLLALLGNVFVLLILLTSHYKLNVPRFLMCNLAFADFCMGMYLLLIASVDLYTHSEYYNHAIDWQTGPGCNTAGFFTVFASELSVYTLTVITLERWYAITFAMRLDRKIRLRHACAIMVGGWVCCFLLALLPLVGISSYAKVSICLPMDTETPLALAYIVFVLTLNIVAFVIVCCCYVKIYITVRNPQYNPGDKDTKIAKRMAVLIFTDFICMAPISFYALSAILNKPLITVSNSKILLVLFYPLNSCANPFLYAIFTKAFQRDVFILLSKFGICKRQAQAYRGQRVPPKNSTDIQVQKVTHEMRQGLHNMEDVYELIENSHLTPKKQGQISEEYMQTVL
Sequence of Progesterone receptor (Homo sapiens) (P06401 whole entry, looked up): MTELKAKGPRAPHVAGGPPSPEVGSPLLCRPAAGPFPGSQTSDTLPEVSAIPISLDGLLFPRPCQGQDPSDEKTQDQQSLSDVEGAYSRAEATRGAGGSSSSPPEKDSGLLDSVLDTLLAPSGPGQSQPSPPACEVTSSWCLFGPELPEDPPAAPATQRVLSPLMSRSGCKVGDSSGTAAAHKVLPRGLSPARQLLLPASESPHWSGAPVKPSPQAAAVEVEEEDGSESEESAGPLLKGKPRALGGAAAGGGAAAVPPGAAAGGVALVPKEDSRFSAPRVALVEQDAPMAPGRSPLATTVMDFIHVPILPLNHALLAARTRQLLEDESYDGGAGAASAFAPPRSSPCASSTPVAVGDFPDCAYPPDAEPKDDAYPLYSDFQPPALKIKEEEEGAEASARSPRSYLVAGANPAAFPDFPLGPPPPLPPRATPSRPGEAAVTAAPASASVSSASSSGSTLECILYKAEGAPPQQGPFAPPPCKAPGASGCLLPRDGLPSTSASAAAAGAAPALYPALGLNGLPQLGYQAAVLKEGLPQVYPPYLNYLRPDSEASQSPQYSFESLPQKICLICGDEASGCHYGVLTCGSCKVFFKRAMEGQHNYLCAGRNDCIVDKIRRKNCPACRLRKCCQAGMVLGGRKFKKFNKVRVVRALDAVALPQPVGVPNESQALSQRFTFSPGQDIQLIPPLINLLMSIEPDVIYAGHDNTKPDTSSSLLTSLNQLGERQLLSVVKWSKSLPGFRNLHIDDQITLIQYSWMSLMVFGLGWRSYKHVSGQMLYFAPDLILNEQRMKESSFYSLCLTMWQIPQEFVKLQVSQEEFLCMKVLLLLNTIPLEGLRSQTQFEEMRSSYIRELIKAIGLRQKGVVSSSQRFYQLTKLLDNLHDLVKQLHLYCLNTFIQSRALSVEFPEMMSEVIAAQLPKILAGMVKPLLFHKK

Take `CCC=O`: the result in assay [1], in [3], in assay [4], in [8], in assay [16] and in [17] was inactive. In addition, the Potency result in [2], in assay [5], in assay [6], in assay [7], in assay [9] and in assay [10] was “inactive” in each case. The Potency entry in assay [11], in [12], in assay [13], in [14] and in [15] was “inactive” throughout.

Consider `COc1ccccc1OCC(O)CN1CCN(CC(=O)Nc2c(C)cccc2C)CC1` (stereo not given), for which the compound was called inactive in assay [1], in [3], in assay [4], in [8], in assay [16] and in [17]. Besides, the outcome in assay [19] was inactive. Also, the Potency result in assay [2], in assay [5], in assay [6], in assay [7], in assay [18] and in assay [9] was “inactive” throughout. In addition, the Potency entry in [10], in assay [11], in assay [12], in assay [13], in assay [14] and in [15] was “inactive” each time.

As to `Cc1ccc(Cl)cc1Cl`, the compound was classed as inactive in assay [1], in assay [3], in assay [4], in assay [8], in assay [16] and in assay [17]. In addition, the result in [19] was inactive. The Potency result in assay [2], in [5], in [6], in assay [7], in [18] and in assay [9] was “inactive” in each case. Further, the Potency entry in assay [10], in assay [11], in assay [12], in assay [13], in assay [14] and in assay [15] was “inactive” in each case.

As to `N=c1nc(N2CCCCC2)cc(N)n1O`, the compound was called inactive in [1], in assay [3], in [4], in assay [8], in assay [16] and in assay [17]. Further, the compound was called inactive in assay [19]. Also, the Potency entry in assay [2], in assay [5], in assay [6], in assay [7], in assay [18] and in [9] was “inactive” in each case. The Potency result in assay [10], in [11], in assay [12], in assay [13], in assay [14] and in assay [15] was “inactive” throughout.

For the compound `Nc1ccccc1S(=O)(=O)O`, the compound was called inactive in [1], in assay [3], in assay [4], in assay [8], in assay [16] and in assay [17]. Further, the Potency result in assay [2], in [5], in assay [6], in [7], in [9] and in [10] was “inactive” throughout. Further, the Potency entry in assay [11], in assay [12], in assay [13], in assay [14] and in assay [15] was “inactive” each time.

Take `Nc1c[n+](N2CCOCC2)no1`: the outcome in [1], in [3], in assay [4], in [8], in assay [17] and in [19] was inactive. The Potency entry in assay [2], in assay [5], in assay [6], in assay [7], in assay [18] and in [9] was “inactive” throughout. Besides, the Potency entry in assay [10], in assay [11], in assay [12], in assay [13], in [14] and in assay [15] was “inactive” each time.

Consider `CCS(=O)(=O)c1ccc(OC)c(C(=O)OC)c1`, for which the result in assay [1], in assay [3], in assay [4] and in [16] was inactive. Besides, the Potency entry in assay [2], in assay [5], in [6], in assay [7], in [18] and in assay [10] was “inactive” in each case. Besides, the Potency entry in assay [13], in [14] and in assay [15] was “inactive” each time.

For the compound `O=c1n(CCO)c(=O)n(CCO)c(=O)n1CCO`, the outcome in assay [1], in assay [3], in [4], in assay [8], in assay [16] and in assay [17] was inactive. Further, the outcome in [19] was inactive. Also, in assay [2], the Potency result was “inactive and 27.3 µM (active)”. The Potency entry in assay [5], in assay [6], in assay [7], in [18], in assay [9] and in assay [10] was “inactive” each time. For the same compound, the Potency result in assay [11], in [12], in assay [14] and in assay [15] was “inactive” in each case.
